Assay results from PubChem BioAssay (Tox21).
Inconclusive results are not listed. Active and inactive are the calls of the source. Unless noted, calls follow the shape of the dose curve; as a rule, active = well fitted curve in the direction sought with a large enough effect in the repeat runs; inconclusive = weak or mixed curves; inactive = no such curve, though single readings can be large; an effect the other way counts as inactive or inconclusive.

Experiments:
[1] = biological target: Thyrotropin-releasing hormone receptor (Homo sapiens) (UniProt P34981); assay: qHTS assay to identify small molecule agonists of the thyrotropin-releasing hormone receptor (TRHR) signaling pathway (AID 1346891; calls by dose curve;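 also: HEK293 cells expressing TRHR with calcium dye readout; series mostly up to about 58 µM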)
Chain of Thyrotropin-releasing hormone receptor (Homo sapiens) (P34981 whole entry, looked up): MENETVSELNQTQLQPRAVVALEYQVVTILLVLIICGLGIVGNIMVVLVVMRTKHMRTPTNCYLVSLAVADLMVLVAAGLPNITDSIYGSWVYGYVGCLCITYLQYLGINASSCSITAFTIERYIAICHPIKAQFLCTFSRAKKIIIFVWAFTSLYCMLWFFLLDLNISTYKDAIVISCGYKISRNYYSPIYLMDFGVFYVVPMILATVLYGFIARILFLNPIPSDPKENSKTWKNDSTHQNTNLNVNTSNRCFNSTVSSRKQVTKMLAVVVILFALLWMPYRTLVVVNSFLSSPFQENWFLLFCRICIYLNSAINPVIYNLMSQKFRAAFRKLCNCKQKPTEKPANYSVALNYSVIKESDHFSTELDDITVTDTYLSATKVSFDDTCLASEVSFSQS
In short: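 In 1536-format, 1500 TRHR-Hek293 cells per well grew 18 h, took up calcium dye for 2 h at 37 °C, received compound, and were read kinetically; 15-point titrations, triplicates.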

[2] = Human pregnane X receptor (PXR) small molecule agonists, qHTS cell viability counter screen (AID 1346977); also: nearly all actives have a fitted effect of over 50% in size
In short: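 Readout is CellTiter-Fluor fluorescence from PXR-Luc HepG2 cells. Plated cells rested 5hr, then were treated with compounds for 24hr at 37C and 5% CO2, with reagent present during the last hour.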

[3] = Caspase-3/7 induction in HepG2 cells by small molecules, qHTS assay (AID 1346978); also: nearly all actives have a fitted effect of over 15% in size
In short: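 Wild-type HepG2 cells (2,000/well) were settled 5 h at 37 C, 5% CO2, then exposed to compounds in DMSO for 17 h. Caspase-3/7 activity was read by luminescence 30 min after adding Caspase-Glo 3/7 reagent at room temperature.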

[4] = Caspase-3/7 induction in CHO-K1 cells by small molecules, qHTS cell viability counter screen (AID 1346979); also: nearly all actives have a fitted effect of over 35% in size
In short: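 To flag cytotoxic compounds, treated CHO-K1 wild-type cells were given CellTiter-Fluor at 16hr and read fluorescently after 1hr at 37C; the caspase-3/7 luminescence was measured in these same wells.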

[5] = Caspase-3/7 induction in CHO-K1 cells by small molecules, qHTS assay (AID 1346980); also: nearly all actives have a fitted effect of over 15% in size
In short: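 Wild-type cells were seeded at 1,500 per well and settled 5 hr at 37 C, 5% CO2, then exposed to DMSO-dissolved compounds for 17 hr. Caspase-Glo 3/7 reagent was added, and luminescence was read after 30min at room temperature.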

[6] = Caspase-3/7 induction in HepG2 cells by small molecules, qHTS cell viability counter screen (AID 1346981); also: series mostly up to about 92 µM; nearly all actives have a fitted effect of over 30% in size
In short: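 In this quantitative HTS counter screen, compounds delivered in DMSO were left on unmodified HepG2 cells for 16 hr at 37 C. Viability was then determined fluorometrically with CellTiter-Fluor, in parallel with caspase-3/7 induction in the same wells.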

[7] = biological target: Nuclear receptor subfamily 1 group I member 2 (Homo sapiens) (UniProt O75469); assay: Human pregnane X receptor (PXR) small molecule agonists, qHTS assay (AID 1346982); also: nearly all actives have a fitted effect of over 35% in size; also: potency is read from the fitted curve at half-maximal effect
Chain of Nuclear receptor subfamily 1 group I member 2 (Homo sapiens) (O75469 whole entry, looked up): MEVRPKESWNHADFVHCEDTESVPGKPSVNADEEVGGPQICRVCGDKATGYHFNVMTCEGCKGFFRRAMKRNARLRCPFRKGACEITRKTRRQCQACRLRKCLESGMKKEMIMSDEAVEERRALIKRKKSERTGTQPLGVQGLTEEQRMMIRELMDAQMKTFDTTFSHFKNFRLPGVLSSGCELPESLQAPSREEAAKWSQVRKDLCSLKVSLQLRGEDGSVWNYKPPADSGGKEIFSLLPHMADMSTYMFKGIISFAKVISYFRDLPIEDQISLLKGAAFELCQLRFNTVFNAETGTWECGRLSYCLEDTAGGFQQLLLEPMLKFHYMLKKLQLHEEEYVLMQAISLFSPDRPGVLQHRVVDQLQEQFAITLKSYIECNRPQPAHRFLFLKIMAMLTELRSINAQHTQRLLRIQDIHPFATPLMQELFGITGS
In short: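 Reporter HepG2 cells expressing PXR-Luc are cultured in charcoal-stripped FBS (5%), treated with compounds for 24 hr at 37 C, and assayed by ONE-Glo luminescence after 30 min at room temperature.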

[8] = biological target: Cytochrome P450 2D6 (Homo sapiens) (UniProt P10635); assay: Cytochrome P450 Family 2 Subfamily D Member 6 (CYP2D6) small molecule antagonists: luciferase reporter qHTS assay (AID 1671196); also: nearly all actives have a fitted effect of over 50% in size; also: potency is read from the fitted curve at half-maximal effect; as to activity change, negative = inhibition: series mostly up to about 120 µM
Chain of Cytochrome P450 2D6 (Homo sapiens) (P10635 whole entry, looked up): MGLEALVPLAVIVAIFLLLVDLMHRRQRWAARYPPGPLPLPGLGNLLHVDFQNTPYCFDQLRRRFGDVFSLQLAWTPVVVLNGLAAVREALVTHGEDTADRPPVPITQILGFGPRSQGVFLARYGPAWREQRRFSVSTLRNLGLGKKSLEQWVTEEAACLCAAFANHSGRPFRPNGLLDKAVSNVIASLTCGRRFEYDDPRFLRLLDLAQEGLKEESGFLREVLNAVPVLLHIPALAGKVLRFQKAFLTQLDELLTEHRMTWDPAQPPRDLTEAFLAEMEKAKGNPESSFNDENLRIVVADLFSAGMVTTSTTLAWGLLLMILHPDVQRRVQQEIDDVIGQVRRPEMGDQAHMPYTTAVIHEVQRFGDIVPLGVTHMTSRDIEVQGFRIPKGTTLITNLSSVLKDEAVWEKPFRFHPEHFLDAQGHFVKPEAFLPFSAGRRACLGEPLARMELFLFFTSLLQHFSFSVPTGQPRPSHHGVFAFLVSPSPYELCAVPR
In short: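 Test chemicals meet CYP2D6 plus proluciferin substrate (10 min, RT); NADPH regenerating solution then drives turnover for 1 h. Detection reagent halts the reaction; luminescence measured after 20 min.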

[9] = biological target: Cytochrome P450 2C19 (Homo sapiens) (UniProt P33261); assay: Cytochrome P450 Family 2 Subfamily C Member 19 (CYP2C19) small molecule antagonists: luciferase reporter qHTS assay (AID 1671197); also: nearly all actives have a fitted effect of over 65% in size; also: potency is read from the fitted curve at half-maximal effect; as to activity change, negative = inhibition: series mostly up to about 120 µM
Chain of Cytochrome P450 2C19 (Homo sapiens) (P33261 whole entry, looked up): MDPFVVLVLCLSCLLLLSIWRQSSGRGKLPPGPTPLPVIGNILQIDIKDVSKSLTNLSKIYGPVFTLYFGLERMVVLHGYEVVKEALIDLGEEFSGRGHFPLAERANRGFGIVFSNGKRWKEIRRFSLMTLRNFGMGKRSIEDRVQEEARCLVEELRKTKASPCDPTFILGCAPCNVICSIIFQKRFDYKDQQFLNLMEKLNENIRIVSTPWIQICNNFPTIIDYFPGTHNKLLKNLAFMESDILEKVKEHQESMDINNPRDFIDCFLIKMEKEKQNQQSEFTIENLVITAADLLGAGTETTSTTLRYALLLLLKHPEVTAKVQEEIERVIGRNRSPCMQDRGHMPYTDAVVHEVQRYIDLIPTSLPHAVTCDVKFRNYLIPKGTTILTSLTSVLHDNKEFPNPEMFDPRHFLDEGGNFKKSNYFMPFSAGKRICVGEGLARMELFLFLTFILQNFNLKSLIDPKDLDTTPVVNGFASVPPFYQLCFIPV
In short: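 P450-Glo CYP2C19 screening system; proluciferin substrate; DMSO compound stocks; 10 min RT preincubation; NADPH regeneration, 1 h at 37C; luciferin detection reagent, 20 min RT; luminescence as RLU.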

[10] = biological target: Cytochrome P450 1A2 (Homo sapiens) (UniProt P05177); assay: Cytochrome P450 Family 1 Subfamily A Member 2 (CYP1A2) small molecule antagonists: luciferase reporter qHTS assay (AID 1671199); also: nearly all actives have a fitted effect of over 50% in size; also: potency is read from the fitted curve at half-maximal effect; as to activity change, negative = inhibition: series mostly up to about 120 µM
Chain of Cytochrome P450 1A2 (Homo sapiens) (P05177 whole entry, looked up): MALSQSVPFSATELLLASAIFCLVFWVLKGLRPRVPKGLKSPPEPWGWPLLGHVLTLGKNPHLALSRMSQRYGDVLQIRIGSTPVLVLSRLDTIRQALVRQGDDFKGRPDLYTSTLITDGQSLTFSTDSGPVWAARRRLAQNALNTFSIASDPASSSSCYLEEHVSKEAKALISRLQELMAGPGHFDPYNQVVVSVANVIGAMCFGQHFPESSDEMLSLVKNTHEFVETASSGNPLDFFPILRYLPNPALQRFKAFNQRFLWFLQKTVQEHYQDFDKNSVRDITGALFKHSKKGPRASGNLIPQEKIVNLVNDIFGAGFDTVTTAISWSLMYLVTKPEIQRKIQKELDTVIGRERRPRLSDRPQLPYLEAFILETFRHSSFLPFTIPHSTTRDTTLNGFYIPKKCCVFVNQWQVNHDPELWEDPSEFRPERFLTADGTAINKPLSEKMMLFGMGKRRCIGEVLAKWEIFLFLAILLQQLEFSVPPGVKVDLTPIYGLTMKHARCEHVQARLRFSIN
In short: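 Steps: enzyme-substrate mix dispensed; test compounds and furafylline control pinned in; 10 min room temperature; NADPH regeneration solution added, 1 h; reaction stopped with luciferin detection reagent; luminescence read after 20 min.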

[11] = biological target: Voltage-gated inwardly rectifying potassium channel KCNH2 (Homo sapiens) (UniProt Q12809); assay: Human Ether-a-go-go-Related Gene (hERG) channel small molecule antagonists: fluorescence cell-based qHTS assay (AID 1671200);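 also: hERG-expressing U2OS cells given a thallium stimulus after FluxOR II dye loading; series mostly up to about 77 µM; nearly all actives have a fitted effect of over 50% in size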
Chain of Voltage-gated inwardly rectifying potassium channel KCNH2 (Homo sapiens) (Q12809 whole entry, looked up): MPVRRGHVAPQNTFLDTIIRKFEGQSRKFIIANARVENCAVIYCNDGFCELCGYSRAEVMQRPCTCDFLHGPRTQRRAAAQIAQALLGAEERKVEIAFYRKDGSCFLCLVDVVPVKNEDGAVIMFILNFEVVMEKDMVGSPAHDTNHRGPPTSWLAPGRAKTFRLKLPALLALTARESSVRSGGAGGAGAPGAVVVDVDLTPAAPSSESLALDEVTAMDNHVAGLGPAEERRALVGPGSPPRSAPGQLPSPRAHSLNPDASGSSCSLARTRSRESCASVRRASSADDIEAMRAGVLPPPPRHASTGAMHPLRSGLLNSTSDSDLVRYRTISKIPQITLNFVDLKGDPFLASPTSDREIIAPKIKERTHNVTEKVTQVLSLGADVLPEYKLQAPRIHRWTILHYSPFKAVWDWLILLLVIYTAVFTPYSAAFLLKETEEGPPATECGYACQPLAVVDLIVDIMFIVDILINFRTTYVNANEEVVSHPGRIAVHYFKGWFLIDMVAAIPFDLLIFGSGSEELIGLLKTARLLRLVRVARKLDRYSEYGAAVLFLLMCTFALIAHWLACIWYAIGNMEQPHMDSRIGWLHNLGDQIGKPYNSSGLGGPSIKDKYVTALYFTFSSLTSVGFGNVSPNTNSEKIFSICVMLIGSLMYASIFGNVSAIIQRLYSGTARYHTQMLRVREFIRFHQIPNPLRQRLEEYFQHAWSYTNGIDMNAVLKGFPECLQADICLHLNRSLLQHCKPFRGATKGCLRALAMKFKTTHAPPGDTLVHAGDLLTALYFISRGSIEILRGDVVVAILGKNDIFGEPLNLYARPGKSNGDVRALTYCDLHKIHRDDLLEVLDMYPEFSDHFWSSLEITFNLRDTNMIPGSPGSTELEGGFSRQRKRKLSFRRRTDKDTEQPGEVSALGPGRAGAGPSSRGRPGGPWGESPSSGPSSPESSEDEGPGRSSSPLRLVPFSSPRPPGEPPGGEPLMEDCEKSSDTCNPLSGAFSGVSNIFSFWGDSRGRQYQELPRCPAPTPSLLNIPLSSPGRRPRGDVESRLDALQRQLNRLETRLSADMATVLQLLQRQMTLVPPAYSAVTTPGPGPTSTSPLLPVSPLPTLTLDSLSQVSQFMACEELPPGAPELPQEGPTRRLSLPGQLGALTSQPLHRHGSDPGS
In short: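 Measured: Tl+ flux via fluorescence (480/540 nm) in hERG-expressing U2OS cells after 1 h dye loading at room temperature.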

[12] = biological target: Cytochrome P450 3A4 (Homo sapiens) (UniProt P08684); assay: Cytochrome P450 Family 3 Subfamily A Member 4 (CYP3A4) small molecule antagonists: luciferase reporter qHTS assay (AID 1671201)
Chain of Cytochrome P450 3A4 (Homo sapiens) (P08684 whole entry, looked up): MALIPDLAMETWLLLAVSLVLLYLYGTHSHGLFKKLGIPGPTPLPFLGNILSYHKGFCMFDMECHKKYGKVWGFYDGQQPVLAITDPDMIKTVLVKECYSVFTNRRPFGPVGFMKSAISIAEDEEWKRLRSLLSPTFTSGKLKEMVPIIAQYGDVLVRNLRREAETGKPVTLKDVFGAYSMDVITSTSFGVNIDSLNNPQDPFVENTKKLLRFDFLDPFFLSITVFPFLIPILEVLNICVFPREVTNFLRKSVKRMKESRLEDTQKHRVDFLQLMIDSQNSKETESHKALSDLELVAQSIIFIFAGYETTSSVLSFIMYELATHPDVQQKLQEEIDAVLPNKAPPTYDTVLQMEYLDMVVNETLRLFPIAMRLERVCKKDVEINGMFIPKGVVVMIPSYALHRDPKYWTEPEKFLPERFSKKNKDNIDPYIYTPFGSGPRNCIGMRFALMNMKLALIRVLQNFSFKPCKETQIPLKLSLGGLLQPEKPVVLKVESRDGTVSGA
In short: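 Setup: enzyme-substrate mix, compound pin transfer, 10 min RT. Reaction: NADPH regeneration solution, 1 h RT. Readout: detection reagent stops turnover, luminescence measured after 20 min, expressed in relative luminescence units.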

[13] = biological target: Cytochrome P450 2C9 (Homo sapiens) (UniProt P11712); assay: Cytochrome P450 Family 2 Subfamily C Member 9 (CYP2C9) small molecule antagonists: luciferase reporter qHTS assay (AID 1671198); also: nearly all actives have a fitted effect of over 50% in size; also: potency is read from the fitted curve at half-maximal effect; as to activity change, negative = inhibition: series mostly up to about 120 µM
Chain of Cytochrome P450 2C9 (Homo sapiens) (P11712 whole entry, looked up): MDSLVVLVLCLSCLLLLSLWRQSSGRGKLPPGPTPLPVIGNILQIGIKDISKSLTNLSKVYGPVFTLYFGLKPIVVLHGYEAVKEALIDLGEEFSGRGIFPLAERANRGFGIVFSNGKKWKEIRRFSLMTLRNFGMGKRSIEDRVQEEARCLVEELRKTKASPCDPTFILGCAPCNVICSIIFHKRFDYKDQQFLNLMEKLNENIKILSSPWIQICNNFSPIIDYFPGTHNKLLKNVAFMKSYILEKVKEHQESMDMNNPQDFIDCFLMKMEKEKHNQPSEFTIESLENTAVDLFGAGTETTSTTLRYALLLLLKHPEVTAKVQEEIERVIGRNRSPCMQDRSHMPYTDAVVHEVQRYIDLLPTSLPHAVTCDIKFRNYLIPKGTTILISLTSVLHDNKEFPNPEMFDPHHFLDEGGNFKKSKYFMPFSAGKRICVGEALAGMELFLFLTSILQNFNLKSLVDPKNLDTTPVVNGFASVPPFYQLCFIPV
In short: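 CYP2C9 activity was measured with a P450-Glo proluciferin substrate. Enzyme–substrate mix was held with compound for 10 min at room temperature, then NADPH regeneration solution was added for 1 h at 37C. Luciferin product was read as luminescence.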

[14] = biological target: Nuclear receptor subfamily 1 group I member 2 (Rattus norvegicus) (UniProt Q9R1A7); assay: Rat pregnane X receptor (rPXR) activation by small molecules, qHTS assay (AID 1346983); settings: rPXR luciferase reporter cells, One-Glo luminescence, 24 h; max activation: hits give high values; also: nearly all actives have a fitted effect of over 20% in size; also: potency is read from the fitted curve at half-maximal effect
Chain of Nuclear receptor subfamily 1 group I member 2 (Rattus norvegicus) (Q9R1A7 whole entry, looked up): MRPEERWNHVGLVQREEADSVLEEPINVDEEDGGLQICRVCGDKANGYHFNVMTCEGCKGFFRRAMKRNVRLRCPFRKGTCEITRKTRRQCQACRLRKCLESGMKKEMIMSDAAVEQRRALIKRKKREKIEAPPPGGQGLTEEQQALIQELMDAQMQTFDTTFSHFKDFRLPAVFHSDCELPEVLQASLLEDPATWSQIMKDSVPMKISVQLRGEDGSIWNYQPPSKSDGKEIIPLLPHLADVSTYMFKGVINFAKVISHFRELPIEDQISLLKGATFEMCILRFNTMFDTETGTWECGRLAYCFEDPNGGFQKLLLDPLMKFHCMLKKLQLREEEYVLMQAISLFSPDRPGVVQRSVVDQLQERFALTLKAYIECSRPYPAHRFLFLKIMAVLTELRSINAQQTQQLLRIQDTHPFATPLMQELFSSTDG
In short: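 Cell-based rPXR luciferase reporter assay, 2,000 cells per well, rested 5hr at 37 C before compound addition in DMSO, then 24 hr at 37 C. One-Glo reagent was added and luminescence read after 30 min at room temperature.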

[15] = biological target: Nuclear receptor subfamily 1 group I member 2 (Homo sapiens) (UniProt O75469); assay: CYP3A4 induction through human pregnane X receptor (PXR) by small molecules, qHTS assay (AID 1346984); also: nearly all actives have a fitted effect of over 40% in size
In short: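 Induction measured in HepG2-based DPX-2 cells co-expressing human PXR and a CYP3A4 promoter-driven luciferase. After a 24-hour compound exposure, cells received CYP3A4 luciferin substrate at 3uM final for 3 hours, and light output was then recorded.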

[16] = biological target: Nuclear receptor subfamily 1 group I member 2 (Homo sapiens) (UniProt O75469); assay: Human pregnane X receptor (PXR) activation by small molecules, qHTS assay (AID 1346985); also: nearly all actives have a fitted effect of over 40% in size; also: potency is read from the fitted curve at half-maximal effect
In short: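 DPX-2 cells (HepG2 co-transfected with a PXR response element and a CYP3A4-promoter luciferase construct) were seeded at 2,000 per well, rested 5 hr at 37C, then exposed to DMSO-dissolved compounds for 24 hr. Activation was read as luciferase luminescence.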
% is scaled to controls: 0 for no effect and ±100 for the full control effect.

C1COCO1
inactive: Potency [1] | Potency [2] | Potency [3] | Potency [4] | outcome [5] | Potency [6] | Potency [7] | Potency [8] | Potency [9] | Potency [10] | Potency [11] | Potency [12]

c1cnc2c(n1)CCCC2
inactive: Potency [1] | Potency [2] | Potency [3] | Potency [4] | outcome [5] | Potency [6] | Potency [7] | Potency [8] | Potency [9] | Potency [13] | Potency [10] | Potency [11] | Potency [12]

CCCCCCCCSCCO
active: Potency [9] 20 µM | Potency [13] 44.8 µM | Potency [10] 39.9 µM
inactive: Potency [1] | Potency [2] | Potency [3] | Potency [4] | outcome [5] | Potency [6] | Potency [7] | Potency [8] | Potency [11] | Potency [12]

CO[C@H]1O[C@H](CO)[C@@H](O)[C@H](O)[C@H]1O
inactive: Potency [1] | Potency [2] | Potency [3] | Potency [4] | outcome [5] | Potency [6] | Potency [7] | Potency [8] | Potency [9] | Potency [13] | Potency [10] | Potency [11] | Potency [12]

N#C/C(=C1\SCC(c2ccccc2Cl)S1)n1ccnc1 (stereo not given)
inactive: Potency [1] | Potency [2] | Potency [3] | Potency [4] | outcome [5] | Potency [6] | max activation [14] -0.365% | Potency [15] | Potency [11]
active: Potency [7] 26.6 µM | Potency [16] 14.1 µM | Potency [8] 2.19 µM | Potency [9] 0.0776 µM | Potency [13] 2.45 µM | Potency [10] 0.871 µM

CCC1(C)CC(=O)NC1=O (stereo not given)
inactive: Potency [1] | Potency [2] | Potency [3] | Potency [4] | outcome [5] | Potency [6] | Potency [7] | max activation [14] -2.98% | Potency [15] | Potency [16] | Potency [9] | Potency [13] | Potency [10] | Potency [11] | Potency [12]

CC1CN(c2cc3c(cc2F)c(=O)c(C(=O)O)cn3-c2ccc(F)cc2F)CCN1 (stereo not given)
inactive: activation [1] 0% [at 5.23 µM] | activity change, negative = cytotoxicity [2] -4.03% [at 8.39 µM] | caspase activation [3] -0.856% [at 8.39 µM] | activity change, negative = cytotoxicity [4] -1.36% [at 8.39 µM] | caspase-3/7 activation [5] -0.241% [at 8.39 µM] | activity change, negative = cytotoxicity [6] -2.3% [at 8.39 µM] | activation [7] -2.46% [at 8.39 µM] | activity change, negative = inhibition [8] -0.211% [at 10.5 µM] | activity change, negative = inhibition [9] 31.4% [at 10.5 µM] | activity change, negative = inhibition [13] 2.17% [at 10.5 µM] | activity change, negative = inhibition [10] 1.79% [at 10.5 µM] | activity change, negative = inhibition [11] 3.92% [at 6.97 µM] | activity change, negative = inhibition [12] 4.32% [at 10.5 µM]

CCC(C)(O)CCC=C(C)C (stereo not given)
inactive: Potency [1] | Potency [2] | Potency [3] | Potency [4] | outcome [5] | Potency [6] | Potency [7] | Potency [8] | Potency [13] | Potency [10] | Potency [11] | Potency [12]

CCCC(=O)O[C@]1(C(=O)COC(=O)CC)CC[C@H]2[C@@H]3CCC4=CC(=O)CC[C@]4(C)[C@H]3[C@@H](O)C[C@@]21C
inactive: activation [1] -0.132% [at 11.8 µM] | activity change, negative = cytotoxicity [2] 12.4% [at 19 µM] | caspase activation [3] -2.33% [at 19 µM] | activity change, negative = cytotoxicity [4] 11.7% [at 19 µM] | caspase-3/7 activation [5] 1.2% [at 19 µM] | activity change, negative = cytotoxicity [6] 3.19% [at 19 µM] | activation [7] -1.9% [at 19 µM] | activity change, negative = inhibition [8] -0.0142% [at 23.6 µM] | activity change, negative = inhibition [9] -11.3% [at 23.6 µM] | activity change, negative = inhibition [13] 11.6% [at 23.6 µM] | Potency [10] | activity change, negative = inhibition [11] 4.88% [at 15.8 µM] | activity change, negative = inhibition [12] 1.97% [at 23.6 µM]

CC1CC(O)CC(C)(C)C1 (stereo not given)
inactive: Potency [1] | Potency [2] | Potency [3] | Potency [4] | outcome [5] | Potency [6] | Potency [7] | max activation [14] -0.957% | Potency [15] | Potency [16] | Potency [8] | Potency [9] | Potency [13] | Potency [11] | Potency [12]

CC(C)OCC1CO1 (stereo not given)
inactive: Potency [1] | Potency [2] | Potency [3] | Potency [4] | outcome [5] | Potency [6] | Potency [7] | Potency [8] | Potency [9] | Potency [13] | Potency [10] | Potency [11] | Potency [12]

CC(=O)Nc1ccccc1C
inactive: Potency [1] | Potency [2] | Potency [3] | Potency [4] | outcome [5] | Potency [6] | Potency [7] | Potency [8] | Potency [13] | Potency [10] | Potency [11] | Potency [12]

COc1ccc(CCC(=O)c2c(O)cc(O[C@@H]3O[C@H](CO)[C@@H](O)[C@H](O)[C@H]3O[C@@H]3O[C@@H](C)[C@H](O)[C@@H](O)[C@H]3O)cc2O)cc1O
inactive: Potency [1] | Potency [2] | Potency [3] | Potency [4] | outcome [5] | Potency [6] | Potency [7] | Potency [8] | Potency [9] | Potency [11]
active: Potency [13] 25.3 µM

C[C@@H]1C[C@H]2[C@@H]3CCC4=CC(=O)C=C[C@]4(C)[C@@]3(F)[C@@H](O)C[C@]2(C)[C@H]1C(=O)CO
active: Potency [7] 18.8 µM | Potency [14] 2.51 µM | Potency [9] 8.71 µM | Potency [13] 15.5 µM
inactive: Potency [1] | Potency [2] | Potency [3] | Potency [4] | outcome [5] | Potency [6] | Potency [15] | Potency [16] | Potency [8] | Potency [10] | Potency [11]

CC1(C)C(=O)N(Br)C(=O)N1Cl
active: Potency [9] 71 µM | Potency [13] 63.3 µM
inactive: Potency [1] | Potency [2] | Potency [3] | Potency [4] | outcome [5] | Potency [6] | Potency [7] | Potency [8] | Potency [11]

CCOC(=O)c1ccccc1C
inactive: Potency [1] | Potency [2] | Potency [3] | Potency [4] | outcome [5] | Potency [6] | Potency [7] | Potency [8] | Potency [9] | Potency [11] | Potency [12]

CCCCCCCCCCCC[N+](C)(C)CCCS(=O)(=O)[O-]
inactive: Potency [1] | Potency [2] | Potency [3] | Potency [4] | outcome [5] | Potency [6] | Potency [7] | Potency [8] | Potency [9] | Potency [13] | Potency [10] | Potency [11] | Potency [12]
